Reference: PubChem BioAssay AID1159580 (chemical genetic matrix, 2015)
Values joined by “and” are separate entries in the source; they are usually repeats but may differ in a detail not shown here. Identical values can stand only once. The whole screen tested about 5,500 compounds, of which about 2,000 (36%) were called active. About 18% were inconclusive and are not listed. No stated cut-off is given here; in the data, active means normalized growth mostly below about 0.91 (no sharp cut-off); inconclusive means no clear call, values can overlap the other calls; inactive means mostly above about 0.92. The list shows a part of the results.

Test: chemical genetic growth profiling, strain panel (AID 1159580);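 further: tested at 20 µM; growth read once vehicle control cultures reached saturation at 30 °C; 1 = growth at the plate median or of vehicle wells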
Conditions: S. cerevisiae deletion strains, growth OD

Measured: normalized growth

CC(=O)OCC(=O)[C@H]1CCC2C3CCC4=CC(=O)CC[C@]4(C)C3CC[C@@]21C (stereo partly specified)
inactive: locus YAL021C, strain ccr4, stronger effect = lower value 0.94 | locus YAL026C, strain drs2, stronger effect = lower value 0.978 | locus YAL030W, strain snc1, stronger effect = lower value 0.979 | locus YBL061C, strain skt5, stronger effect = lower value 0.967 | locus YBR009C, strain hhf1, stronger effect = lower value 0.986 | locus YBR021W, strain FUR4, stronger effect = lower value 0.898 | locus YBR023C, strain chs3, stronger effect = lower value 0.94 | locus YBR171W, strain sec66, stronger effect = lower value 0.927 | locus YBR229C, strain ROT2, stronger effect = lower value 0.969 | locus YBR231C, strain swc5, stronger effect = lower value 1 | locus YBR279W, strain paf1, stronger effect = lower value 0.976 | locus YCL011C, strain gbp2, stronger effect = lower value 0.969 | locus YCL016C, strain dcc1, stronger effect = lower value 0.961 | locus YCL029C, strain bik1, stronger effect = lower value 0.957 | locus YCL061C, strain MRC1, stronger effect = lower value 0.984 | locus YCL069W, strain vba3, stronger effect = lower value 0.98 | locus YCR088W, strain abp1, stronger effect = lower value 0.972 | locus YDL005C, strain med2, stronger effect = lower value 0.964 | locus YDL035C, strain GPR1, stronger effect = lower value 0.86 | locus YDL040C, strain nat1, stronger effect = lower value 0.973 | locus YDL101C, strain DUN1, stronger effect = lower value 0.961 | locus YDL185W, strain tfp1, stronger effect = lower value 0.949 | locus YDL192W, strain arf1, stronger effect = lower value 0.935 | locus YDR001C, strain nth1, stronger effect = lower value 0.972 | locus YDR069C, strain doa4, stronger effect = lower value 0.967 | locus YDR101C, strain arx1, stronger effect = lower value 0.954 | locus YDR137W, strain rgp1, stronger effect = lower value 1.11 | locus YDR159W, strain sac3, stronger effect = lower value 0.885 | locus YDR195W, strain ref2 1.07 | locus YDR297W, strain sur2, stronger effect = lower value 0.975 | locus YDR318W, strain mcm21, stronger effect = lower value 0.929 | locus YDR334W, strain swr1, stronger effect = lower value 0.971 | locus YDR335W, strain msn5, stronger effect = lower value 0.988 | locus YDR388W, stronger effect = lower value 0.94 | locus YEL003W, strain gim4, stronger effect = lower value 0.994 | locus YEL037C, strain rad23, stronger effect = lower value 0.977 | locus YEL061C, strain CIN8 (second series), stronger effect = lower value 0.977 | locus YEL061C, strain CIN8, stronger effect = lower value 0.944 | locus YER015W, strain faa2, stronger effect = lower value 0.969 | locus YER016W, strain bim1, stronger effect = lower value 0.962 | locus YER110C, stronger effect = lower value 0.943 | locus YER111C, strain swi4, stronger effect = lower value 0.971 | locus YFR010W, strain ubp6, stronger effect = lower value 0.994 | locus YGL078C, strain dbp3, stronger effect = lower value 0.961 | locus YGL086W, strain mad1, stronger effect = lower value 0.934 | locus YGL167C, strain pmr1, stronger effect = lower value 0.951 | locus YGL173C, strain kem1, stronger effect = lower value 0.948 | locus YGL227W, strain vid30, stronger effect = lower value 0.992 | locus YGL240W, strain doc1, stronger effect = lower value 0.95 | locus YGL248W, strain PDE1, stronger effect = lower value 0.927 | locus YGL253W, strain hxk2, stronger effect = lower value 0.919 | locus YHR013C, strain ard1, stronger effect = lower value 0.997 | locus YHR027C, strain rpn1, stronger effect = lower value 0.996 | locus YHR030C, strain SLT2, stronger effect = lower value 0.944 and 1.02 | locus YHR079C, strain IRE1 (second series), stronger effect = lower value 0.956 | locus YHR079C, strain IRE1, stronger effect = lower value 1.02 | locus YHR094C, strain hxt1, stronger effect = lower value 0.956 | locus YHR129C, strain ARP1, stronger effect = lower value 0.944 | locus YHR142W, strain chs7, stronger effect = lower value 0.944 | locus YHR200W, strain rpn10, stronger effect = lower value 0.924 | locus YIL073C, strain SPO22, stronger effect = lower value 0.828 | locus YIL125W, strain kgd1, stronger effect = lower value 0.955 | locus YJL092W, strain hpr5, stronger effect = lower value 0.976 | locus YJL095W, strain BCK1 (second series), stronger effect = lower value 0.965 | locus YJL115W, strain asf1, stronger effect = lower value 0.984 | locus YJL129C, strain trk1, stronger effect = lower value 0.931 | locus YJL134W, strain LCB3, stronger effect = lower value 0.976 | locus YJL154C, strain vps35, stronger effect = lower value 0.98 | locus YJL164C, strain tpk1, stronger effect = lower value 0.978 | locus YJL166W, strain qcr8, stronger effect = lower value 0.989 | locus YJL168C, strain set2, stronger effect = lower value 0.96 | locus YJL187C, strain SWE1 (second series), stronger effect = lower value 0.935
0.752 (active) and 0.988 (inactive): locus YJL095W, strain BCK1, stronger effect = lower value
active: locus YAL013W, strain DEP1, stronger effect = lower value 0.886 | locus YDL074C, strain BRE1, stronger effect = lower value 0.777 | locus YDL134C, strain PPH21, stronger effect = lower value 0.826 | locus YDR162C, strain NBP2, stronger effect = lower value 0.78 | locus YDR392W, strain spt3, stronger effect = lower value 0.56 | locus YDR502C, strain sam2, stronger effect = lower value 0.899 | locus YER155C, strain BEM2 (second series), stronger effect = lower value 0.835 | locus YER155C, strain BEM2, stronger effect = lower value 0.92 | locus YER167W, strain BCK2, stronger effect = lower value 0.829 | locus YGR135W, strain pre9, stronger effect = lower value 0.84 | locus YGR252W, strain gcn5, stronger effect = lower value 0.72 | locus YIL066C, strain RNR3, stronger effect = lower value 0.809 | locus YIR030C, strain dcg1, stronger effect = lower value 0.927
